The values that follow come from PubChem BioAssay (NCI).

SMILES strings stand for the structures. The panel holds about 83,000 compounds, 20% with a hit somewhere; the sample as a whole holds those more often.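 Treatment: one concentration, 48 hours, 96-well format. Scoring: percent growth, with anything below 10 considered active.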 Calls of active or inactive are those of the source.

The subject of the experiment is HL-60(TB) leukemia. Nature of the experiment: NCI-60 one-dose screen, 48 h (100 = growth as untreated, 0 = no growth, -100 = all killed). Conditions: 10 µM unless noted.
Consider `COc1cc2c(c(OC)c1OC)C(=O)CC(c1cccc(C(=O)Nc3ccccc3Br)c1)O2` (stereo unspecified), for which the growth is 76.5% (inactive).

Regarding `CN(C)c1ccc(C2Nc3ccccc3-n3cccc32)cc1` (stereo unspecified), the growth is 123% (inactive).

With `COC(=O)[C@]12CC[C@@H](C)[C@H](C)[C@@H]1C1=CC[C@@H]3[C@@]4(C)C[C@@H](OC(=O)c5ccco5)[C@H](O)[C@@](C)(CO)[C@@H]4[C@H](O)C[C@@]3(C)[C@]1(C)CC2`, the growth is -79.6% (active).

As to `Cc1ccc(N2C(=O)CCC2=O)cc1`, the growth is 104% (inactive).

Consider `O=C(N=Nc1c(O)[nH]c2ccccc12)c1oc2ccccc2c1CN1CCN(c2ccccc2)CC1`, for which the growth was 49.8% (inactive).

Take `Cc1c(C(=O)OCCCCOC(=O)c2c(C)n(C)c3scc[n+]23)[n+]2ccsc2n1C`: the growth is 87.1% (inactive).

Turning to `COc1cc(C2CC(c3ccc(Cl)cc3)=NN2C=O)ccc1Oc1ccnc2cc(Cl)ccc12` (stereo unspecified), the growth was 85.9% (inactive).

In the case of `CCSc1nc2ccccc2o1`, the growth was 97.5% (inactive).

As to `O=C(O)CN1C(=O)c2cccc3cccc(c23)C1=O`, the growth was 118% (inactive).

For `COC(=O)c1c(C)nc(C)c2c1C(=O)C(Br)=C(NCCN1CCOCC1)C2=O`, the growth is 61.9% (inactive).

`O=C1Nc2c(ccc(Cl)c2Cl)/C1=C\c1ccc(C(F)(F)F)cc1`: the growth was 51.8% (inactive).

As to `CCN(CC)c1ccc(/C=N/NC(=O)c2ccc(Nc3ccnc(C(F)(F)F)c3)cc2)c(O)c1`, the growth was 53.2% (inactive).

`c1ccc(-c2nc3sc(-c4ccccc4)cn3n2)cc1`: the growth is 78.8% (inactive).

Turning to `OCCNc1nc(Nc2ccc(C3=NN(c4cc(Cl)cc(Cl)c4)C(c4ccc(C(F)(F)F)cc4)C3)cc2)nc(N2CCOCC2)n1` (stereo unspecified), the growth was 101% (inactive).

`COc1cnc2c(c1)C(=O)c1c-2n(CCCN2CCN(C)CC2)c(=O)c2cc(Cl)ccc12`: the growth is 50.6% (inactive).

With `Cc1cc2cn3c4ccc(O)cc4nc(N)c3c2cc1C`, the growth is -32.5% (active).

For `CC(C)CSc1nc(Nc2ccccc2)c(C#N)c(-c2ccc(F)cc2)n1`, the growth was 73.4% (inactive).

Take `CCCN(CCC)CCC(O)c1cc2c(c3ccccc13)CCCC2` (stereo unspecified): the growth is 113% (inactive).

Turning to `C/C(=C\c1cnc(C)s1)[C@@H]1C[C@@H]2O[C@@H]2CCC[C@H](C)[C@H](O)[C@@H](C)C(=O)C(C)(C)[C@@H](O)CC(=O)O1`, the growth was 0.639% (active).

Consider `CCCCCCCC/C=C/CCCCCCCC1=NC(C)(C)CN1C(C)C`, for which the growth is -65.6% (active).

As for `CC/C=C\C=C/C(=O)N/C=C/CC1Cc2cccc(O)c2C(=O)O1` (stereo unspecified), the growth was 17.4% (inactive).

For the compound `COc1cc(/C=C\c2cc(OC)c(OC)c(OC)c2)cc(NC(=O)/C=C/c2cc(OC)c(OC)c(OC)c2)c1OC`, the growth is -6.4% (active).

Consider `COc1ccc2c(c1)C(=O)/C(=C/c1ncc([N+](=O)[O-])n1C)O2`, for which the growth was -7.47% (active).

Consider `ClC1=C(Cl)C(Cl)=C(Cl)C1=Cc1ccccc1`, for which the growth was -8.87% (active).

Consider `Oc1c(CN2CCOCC2)cc(COCc2ccccc2)c2cccnc12`, for which the growth is 0.702% (active).

Regarding `Clc1ccc(N2CCN(CCCN3CCN(c4cccc(Cl)c4)CC3)CC2)cc1`, the growth was 17% (inactive).
